Test results from PubChem BioAssay.
Values joined by “and” are separate entries in the source; they are usually repeats but may differ in a detail not shown here. Equal entries are not always repeated. Records with an inconclusive call do not appear. For some assays here: Measured potencies and affinities stand elsewhere. Active and inactive are the calls of the source. Unless noted, the rule behind the calls is not given here.

Tests used:
[1] = drug combination toxicity in non-malignant astrocytes – cell-based, BGB or cisplatin IC20 combos, cytotoxicity control for chromothriptic childhood tumor combination screen (AID 1671460; in the data active = inhibition above about 80%;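 note: cells exposed to compounds for 96 hours before viability readout; 0% = vehicle and 100% = killing control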); conditions: Human astrocytes, viability inhibition, drug combinations, at 0.5 µM, stronger effect = higher value
[2] = biological target: Mitogen-activated protein kinase 7 (Homo sapiens) (UniProt Q13164); assay: Gal4-ERK5 driven luciferase induction – cell-based, HTS, primary screen (AID 1508626;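 active = luciferase signal above three times the same-plate solvent-only control wells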;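 note: luciferase driven by Gal4-ERK5 fusion binding five Gal4 sites before minimal TATA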); conditions: HeLa Gal4-ERK5 transactivation, 18 h, at 5 µM, stronger effect = higher value
Mitogen-activated protein kinase 7 (Homo sapiens), sequence (Q13164 whole entry, looked up, the tested form may be a part): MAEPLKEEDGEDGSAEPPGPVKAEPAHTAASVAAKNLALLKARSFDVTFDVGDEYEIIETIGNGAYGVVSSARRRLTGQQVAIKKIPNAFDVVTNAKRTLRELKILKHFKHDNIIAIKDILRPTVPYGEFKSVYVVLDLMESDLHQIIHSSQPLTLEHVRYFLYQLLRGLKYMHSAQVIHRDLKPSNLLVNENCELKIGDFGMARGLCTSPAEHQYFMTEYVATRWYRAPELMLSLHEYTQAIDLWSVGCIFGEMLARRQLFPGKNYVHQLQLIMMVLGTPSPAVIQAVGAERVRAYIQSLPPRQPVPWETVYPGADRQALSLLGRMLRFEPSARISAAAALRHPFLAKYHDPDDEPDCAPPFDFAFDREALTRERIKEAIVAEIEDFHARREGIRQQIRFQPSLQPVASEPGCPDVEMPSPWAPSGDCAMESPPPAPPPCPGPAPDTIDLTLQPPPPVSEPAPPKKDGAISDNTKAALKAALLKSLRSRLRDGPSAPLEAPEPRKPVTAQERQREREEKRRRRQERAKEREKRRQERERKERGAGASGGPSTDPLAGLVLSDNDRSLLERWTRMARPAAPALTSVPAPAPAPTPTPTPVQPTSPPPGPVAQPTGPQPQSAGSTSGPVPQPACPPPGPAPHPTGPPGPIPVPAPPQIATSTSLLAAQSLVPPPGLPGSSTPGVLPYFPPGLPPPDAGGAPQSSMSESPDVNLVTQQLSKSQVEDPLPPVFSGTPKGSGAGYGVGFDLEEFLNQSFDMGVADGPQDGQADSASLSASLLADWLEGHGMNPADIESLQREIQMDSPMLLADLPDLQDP

[3] = liver-stage malaria parasite load reduction – cell-based, known kinase inhibitor set, luminescence, hepatoma host viability (AID 624392); conditions: Plasmodium liver stage in hepatoma cells, luciferase luminescence, concentration not given here; liver cell % of control: measured here: host liver cell viability; parasite % of control: stronger effect = lower value;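 note: infected cells incubated roughly two days before readout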
[4] = blockers of polyQ-driven CASP3 activation – cell-based (AID 1583); conditions: polyglutamine-induced caspase-3 activation, cell assay; stronger effect = higher value;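 tested at 10 µM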
[5] = yeast 75Q aggregation reduction – 75Q-TubU reporter (AID 1593); conditions: Yeast 75Q polyglutamine aggregation reporter
[6] = restoration of touch response, mutant HTT neurons – whole organism, C. elegans mechanosensory neurons, N-terminal huntingtin (AID 1599); conditions: C. elegans polyQ-huntingtin mechanosensory neurons, stronger effect = higher value
[7] = blockers of cytochrome c efflux from mitochondria – biochemical, purified mitochondria (AID 1603); conditions: stronger effect = lower value;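 note: mouse liver mitochondria challenged with calcium chloride; signal normalized to the plate average as 100%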
[8] = polyglutamine aggregate formation blockers (AID 1604); conditions: polyglutamine-induced protein aggregation inhibition assay; stronger effect = higher value; tested at 2.5 µM
[9] = glutamate transport activators, MN-1 cells, MN-1 cell line (AID 1612); conditions: MN-1 motor neuron cells, stronger effect = higher value;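 note: tested at 1 µM final; 0% = mean of DMSO vehicle wells on each plate; positive means more glutamate uptake than control and negative means less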
[10] = GFP-Q80 aggregate reduction, neuronal-like cells, cell-based, NGF-treated PC12, GFPQ80 (AID 1614); conditions: PC12 NGF-treated GFP-polyQ80 inclusion reduction;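 note: lower means fewer inclusions and 0 means no inclusions at all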
[11] = 75Q-TubH aggregate inhibition, S. cerevisiae, yeast (AID 1616); conditions: S. cerevisiae 75Q-TubH polyglutamine aggregation suppression; stronger effect = higher value
[12] = compounds altering viability of human ES cells (AID 493140); conditions: human embryonic stem cell survival screen; stronger effect = higher value;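 note: cells exposed to compounds for four days before counting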
[13] = biological target: ATP-dependent translocase ABCB1 (Homo sapiens) (UniProt P08183); assay: P-glycoprotein substrate transport blockade – cell-based (AID 377; in the data active = fluorescence slope change above about 50%); conditions: MDR1-expressing cells, fluorescent substrate accumulation slope; stronger effect = higher value; concentration not given here
ATP-dependent translocase ABCB1 (Homo sapiens), sequence (P08183 whole entry, looked up): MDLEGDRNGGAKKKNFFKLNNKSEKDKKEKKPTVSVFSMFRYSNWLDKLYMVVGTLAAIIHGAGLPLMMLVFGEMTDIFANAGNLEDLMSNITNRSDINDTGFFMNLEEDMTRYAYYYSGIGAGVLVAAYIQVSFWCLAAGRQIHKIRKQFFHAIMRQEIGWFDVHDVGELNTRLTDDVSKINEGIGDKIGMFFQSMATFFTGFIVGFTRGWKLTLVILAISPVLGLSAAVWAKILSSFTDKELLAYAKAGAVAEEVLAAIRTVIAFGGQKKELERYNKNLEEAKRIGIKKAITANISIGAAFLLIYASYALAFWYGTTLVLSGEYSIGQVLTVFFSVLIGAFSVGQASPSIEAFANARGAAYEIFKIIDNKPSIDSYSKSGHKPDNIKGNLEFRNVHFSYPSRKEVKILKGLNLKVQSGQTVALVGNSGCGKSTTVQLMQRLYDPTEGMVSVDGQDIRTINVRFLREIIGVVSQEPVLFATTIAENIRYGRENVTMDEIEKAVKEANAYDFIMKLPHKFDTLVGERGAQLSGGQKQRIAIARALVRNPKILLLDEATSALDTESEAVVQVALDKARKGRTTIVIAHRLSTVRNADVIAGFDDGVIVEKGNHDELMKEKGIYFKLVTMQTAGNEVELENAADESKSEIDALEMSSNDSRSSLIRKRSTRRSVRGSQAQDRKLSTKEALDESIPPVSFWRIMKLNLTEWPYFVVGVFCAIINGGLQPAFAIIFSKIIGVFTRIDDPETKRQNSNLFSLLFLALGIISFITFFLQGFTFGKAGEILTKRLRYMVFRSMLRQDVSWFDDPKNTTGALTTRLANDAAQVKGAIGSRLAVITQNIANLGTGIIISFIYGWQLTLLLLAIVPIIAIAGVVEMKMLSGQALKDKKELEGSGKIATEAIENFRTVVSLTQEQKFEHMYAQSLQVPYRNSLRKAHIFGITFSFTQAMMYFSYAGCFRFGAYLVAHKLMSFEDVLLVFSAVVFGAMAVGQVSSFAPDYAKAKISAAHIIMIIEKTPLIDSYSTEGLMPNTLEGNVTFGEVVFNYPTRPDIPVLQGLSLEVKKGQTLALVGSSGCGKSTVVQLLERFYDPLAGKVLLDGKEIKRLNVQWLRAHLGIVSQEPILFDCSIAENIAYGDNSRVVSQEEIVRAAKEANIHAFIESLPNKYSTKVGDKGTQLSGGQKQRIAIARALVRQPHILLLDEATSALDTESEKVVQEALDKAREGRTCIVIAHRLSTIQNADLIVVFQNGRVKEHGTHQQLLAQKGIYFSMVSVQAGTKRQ

[14] = signal quenchers or enhancers, Cy5 substrate/SSB – biochemical, NIH Clinical Collection, E. coli SSB, artefact control for HCV NS3 helicase inhibitor project (AID 743268); conditions: Cy5-oligo bound E. coli SSB, fluorescence interference
[15] = system: Hepatitis C virus NS3 helicase; assay: blockers of NS3h binding to DNA – biochemical, fluorescence polarization, NIH Clinical Collection, primary screen (AID 743270); conditions: NS3 helicase binding to Cy5-dT15 DNA, stronger effect = higher value, concentration not given here
[16] = biological target: Single-stranded DNA-binding protein (Escherichia coli (strain K12)) (UniProt P0AGE0); assay: SSB-ssDNA binding inhibitors – biochemical, fluorescence polarization, NIH Clinical Collection, counter-screen for HCV NS3 helicase inhibitor project (AID 743271; in the data active = inhibition above about 28%); conditions: E. coli SSB-DNA binding, stronger effect = higher value, concentration not given here
[17] = compounds distorting NS3 helicase fluorescence signal – biochemical, NIH Clinical Collection, artefact control for HCV NS3 helicase inhibitor project (AID 743272); conditions: fluorescence interference counterscreen, HCV NS3 helicase assay; stronger effect = lower value;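 note: HCV NS3 helicase with a Cy5 labelled single stranded DNA probe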
[18] = measured here: combo with BGB IC20
[19] = measured here: combo with cisplatin IC20

In the case of `C[C@@]1(c2nc3c(C(N)=O)cccc3[nH]2)CCCN1`, the inhibition [1] is reported as -5.3% (inactive) and -11.3% (inactive), the inhibition [1, 18] is reported as -6.99% and -18.5% and the inhibition [1, 19] is reported as -13.8% and -3.66%.

With `CC1(C)S[C@@H]2[C@H](NC(=O)[C@H](NC(=O)N3CCNC3=O)c3ccccc3)C(=O)N2[C@H]1C(=O)O` the luciferase signal [2] was 60 AU (inactive).

For `Cc1ccc(NC(=O)c2ccc(CN3CCN(C)CC3)cc2)cc1Nc1nc(-c2cccnc2)cs1`, the liver cell % of control [3] was 46.6% and 78.6% and 98.8% and the parasite % of control [3] was 29.5% (inactive) and 24.2% (inactive) and 36% (inactive).

For `CCOC(=O)NCCCC(=O)NCCc1ccccc1`, the inhibition [1] was 6.08% (inactive) and 5.44% (inactive), the inhibition [1, 18] was 1.7% and -5.49% and the inhibition [1, 19] was 7.7% and 23%.

For `NC[C@H]1O[C@H](O[C@H]2[C@H](O)[C@@H](O[C@H]3O[C@H](CO)[C@@H](O)[C@H](N)[C@H]3O)[C@H](N)C[C@@H]2N)[C@H](O)[C@@H](O)[C@@H]1O`, the inhibition [4] was 5.91%, the score [5] was 1.82 and the rescue above control [6] was -8.71. For the same compound, the cytochrome c release ratio [7] was 1, the inhibition of aggregation [8] was 28.5% and the glutamate uptake change [9] was 2.43%. The inclusion score [10] was 2, the aggregation suppression score [11] was 1.68 and the luciferase signal [2] was 40 AU (inactive).

For `CCOC(=O)O[C@]1(C(=O)COC(=O)CC)CC[C@H]2[C@@H]3CCC4=CC(=O)C=C[C@]4(C)[C@H]3[C@@H](O)C[C@@]21C`, the survival [12] was 5.17 (inactive).

For `CO[C@H]1C[C@H](O[C@H]2[C@H](C)[C@@H](O[C@@H]3O[C@H](C)C[C@H](N(C)C)[C@H]3OC(C)=O)[C@@H](C)C[C@@]3(CO3)C(=O)[C@H](C)[C@@H](OC(C)=O)[C@@H](C)[C@@H](C)OC(=O)[C@@H]2C)O[C@@H](C)[C@@H]1OC(C)=O`, the luciferase signal [2] was 232 AU (inactive).

For `NCc1ccccc1CC(=O)N[C@@H]1C(=O)N2C(C(=O)O)=C(CSc3nnnn3CC(=O)O)CS[C@H]12`, the survival [12] was 7.42 (inactive).

In the case of `CC(C)[N+]1(C)[C@@H]2CC[C@H]1CC(OC(=O)C(CO)c1ccccc1)C2` (stereo not given in full), the fluorescence slope change [13] is reported as 52.9% (active) and the luciferase signal [2] is reported as 44 AU (inactive).

With `C[C@@H]1CCC[C@H](C)N1NC(=O)c1ccc(Cl)c(S(N)(=O)=O)c1` the fluorescence slope change [13] was 11.3% (inactive) and the luciferase signal [2] was 100 AU (inactive).

In the case of `O=C(NCC1(c2nc(-c3ccccc3)cs2)CCOCC1)c1cccc(-c2noc(C(F)(F)F)n2)c1`, the inhibition [1] is reported as -27.1% (inactive) and -7.2% (inactive), the inhibition [1, 18] is reported as -8.11% and -1.8% and the inhibition [1, 19] is reported as -58.3% and -12.6%.

For `CO[C@@]1(NC(=O)C2SC(=C(C(N)=O)C(=O)O)S2)C(=O)N2C(C(=O)O)=C(CSc3nnnn3C)CS[C@@H]21` (stereo not given in full), the survival [12] was 11.4 (inactive).

With `C[C@]12CC[C@@H]3c4ccc(OS(=O)(=O)O)cc4CC[C@H]3[C@@H]1CCC2=O` the survival [12] was 5.67 (inactive), the fluorescence ratio [14] was 1.03 (inactive) and the inhibition [15] was -1.09% (inactive). For the same compound, the inhibition [16] was -2.76% (inactive), the fluorescence ratio [17] was 1.01 (inactive) and the luciferase signal [2] was 76 AU (inactive).
